This is part of a sample that, as a whole, favours compounds with a hit. Of some 83,000 tested, about 20% had one in any assay.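 Testing used 96-well plates and a 48-hour single-concentration exposure. Example: -40 means 40% of the starting cells died.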 A number with no mark means an inactive call. Calls of active or inactive are those of the source. How the source made its calls: active means growth percent below 10; inactive means the rest.
What was measured:
Assay in all cases: NCI-60 one-dose screen, 48 h (100 = growth as untreated, 0 = no growth, -100 = all killed)
Conditions in all cases: 10 µM unless noted
[1] = tested on: NCI-H23 lung
[2] = tested on: NCI-H226 lung
[3] = tested on: NCI-H322M lung
[4] = tested on: HOP-62 NSCLC
[5] = tested on: NCI-H460 lung
[6] = tested on: HOP-92 NSCLC
[7] = tested on: NCI-H522 lung
[8] = tested on: A549/ATCC NSCLC
[9] = tested on: 786-0 renal
[10] = tested on: COLO 205 colon
[11] = tested on: DU-145 prostate
[12] = tested on: K-562 leukemia
[13] = tested on: MALME-3M melanoma
[14] = tested on: MDA-MB-231 breast
[15] = tested on: RXF 393 renal
[16] = tested on: SF-268 CNS
[17] = tested on: SF-295 CNS
[18] = tested on: SF-539 CNS
[19] = tested on: UACC-257 melanoma
[20] = tested on: M14 melanoma

| SMILES | growth [1] | growth [2] | growth [3] | growth [4] | growth [5] | growth [6] | growth [7] | growth [8] | growth [9] | growth [10] | growth [11] | growth [12] | growth [13] | growth [14] | growth [15] | growth [16] | growth [17] | growth [18] | growth [19] | growth [20] |
| --- | --- | --- | --- | --- | --- | --- | --- | --- | --- | --- | --- | --- | --- | --- | --- | --- | --- | --- | --- | --- |
| CCCC(=O)O[C@@H]1C[C@H]2C[C@@H](O[C@@H]3O[C@@H](C)[C@@H](O)[C@@H](O)[C@H]3OC)C[C@@H](C[C@@H](C)/C=C/C=C\C[C@@H]3O[C@@H](C[C@@H]3C)[C@@H](O)C[C@H]3C[C@@]1(O)C(=O)O3)O2 | 25.9% | 33.3% | 88.4% | 64.8% | 47.3% | 91.6% | 21% | 46.4% | 76.6% | 39.4% | 48.8% | 21.2% | 64.7% | 86.4% | 72.1% | 80.1% | 7.39% (active) | 67.6% | 9.61% (active) | 69.8% |
| CC[C@H](C)[C@H](NC(=O)[C@H]1CCCCN1C)C(=O)N(C)[C@H](C[C@@H](OC(C)=O)c1nc(C(=O)NC23CC(C(=O)OC)(C2)C3)cs1)C(C)C | 18.4% | 18.3% | 55.7% | 11.8% | 8.77% (active) | -1.71% (active) | -22.3% (active) | 9.09% (active) | 9.6% (active) | -46.8% (active) | -5.33% (active) | 5.87% (active) | 67.3% | 15% | 35.9% | 23.2% | 2.38% (active) | -22% (active) | 46.6% | 4.22% (active) |
| Cc1cc(N(CCCl)CCCl)ccc1C=Nc1ccccc1-c1ccccc1 | 60.8% | -38.8% (active) | 101% | 54.6% | 16.4% | 84.4% | 99.5% | 59.6% | 52.1% | 86.1% | 61.2% | 85% | 77.1% | 94.4% | 45.5% | 62.8% | 27.2% | 61.7% | 55.3% | 75.8% |
| O=[N+]([O-])CC(O)C(Cl)(Cl)Cl (stereo not given) | 98.6% | 103% | 103% | 99.8% | 101% | 93.2% | 99.1% | 106% | 103% | 98.2% | 117% | 113% | 97.5% | 122% | 116% | 101% | 102% | 92.6% | 111% | 104% |
| C/C(=C\c1ccn(-c2ccc(N)cc2)n1)[C@@H]1C[C@@H]2O[C@]2(C)CCC[C@H](C)[C@H](O)[C@@H](C)C(=O)C(C)(C)[C@@H](O)CC(=O)O1 | 26.1% | 31.7% | 18.6% | 44.7% | 13.3% | 48.7% | 18.6% | 29.8% | 20.2% | 1.88% (active) | -8.99% (active) | 11.4% | 36.7% | 33.5% | -0.234% (active) | 37.4% | 18.6% | -2.33% (active) | 59.5% | -17% (active) |
| C/C(CC(C)(C)N1CC1)=N\NC(=O)Nc1cccc2ccccc12 | 68% | 56.4% | 81.2% | 62.5% | 42.9% | 24.2% | 48.7% | 63% | 70.4% | 52.3% | 68.2% | 78.2% | 74.5% | 58.3% | 39.2% | 52.9% | 67% | 70.3% | 86.4% | 72.8% |
| CNC12C3C4C1C1C2C3C41C(=O)N[C@H](C(=O)N(C)[C@H](C[C@@H](OC(C)=O)c1nc(C(=O)N[C@@H](Cc2ccccc2)C[C@H](C)C(=O)OC)cs1)C(C)C)C1CC1 (stereo not given in full) | 7.82% (active) | 11.2% | 48.5% | 22.1% | 14.8% | -15.3% (active) | -27.4% (active) | 17.7% | 15.5% | -46.5% (active) | -1.19% (active) | 0.86% (active) | 34% | 0.928% (active) | 25.5% | 14.4% | 7.26% (active) | -1.2% (active) | 41.1% | 4.03% (active) |
| C[C@@H]1CCC2[C@@H](C)[C@H](OC(=O)CCC(=O)NCCNC(=O)Cc3cc(=O)oc4cc(N(C)C)ccc34)O[C@@H]3O[C@]4(C)CC[C@@H]1C23OO4 (stereo not given in full) | 21.5% | 65.3% | 79.2% | 82.8% | 39.4% | 29.3% | -4.8% (active) | 51.4% | 36.7% | 47.6% | 94% | 13.6% | 49.6% | 77% | 61.7% | 56.7% | 41.8% | 55.4% | 59.1% | 38.4% |

Source: PubChem BioAssay (NCI)
